mIDH1 inhibitor = qHTS for Inhibitors of mutant isocitrate dehydrogenase 1 (IDH1): qHTS; Isocitrate dehydrogenase [NADP] cytoplasmic (Homo sapiens), O75874; IDH1-R132H enzyme, NADPH consumption, diaphorase/resazurin fluorescence; Potency, µM (top dose mostly 76.6 µM), for the others: at the highest dose activity change, negative = inhibition, actives largely listed as inhibitors; 390,000 tested, 0.093% active; AID 602179, 2012; further: on the % scale 0 is the no-effect control and ±100 the full control effect; nearly all actives have a fitted effect of over 65% in size
Target sequence (O75874 whole entry R132H, stated change not applied): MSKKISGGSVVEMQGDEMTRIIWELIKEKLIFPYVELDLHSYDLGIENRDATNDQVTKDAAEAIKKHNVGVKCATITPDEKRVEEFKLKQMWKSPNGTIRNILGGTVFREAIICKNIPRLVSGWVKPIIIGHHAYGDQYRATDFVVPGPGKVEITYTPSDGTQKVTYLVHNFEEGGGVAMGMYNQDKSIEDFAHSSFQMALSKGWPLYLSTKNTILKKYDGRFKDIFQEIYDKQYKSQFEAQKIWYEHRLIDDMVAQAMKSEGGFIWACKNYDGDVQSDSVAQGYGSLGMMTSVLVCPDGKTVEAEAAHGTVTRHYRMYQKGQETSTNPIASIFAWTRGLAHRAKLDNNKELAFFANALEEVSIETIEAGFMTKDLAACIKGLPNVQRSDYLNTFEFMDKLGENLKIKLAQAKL
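IDH1-R132H (0.5 ug/mL) preincubated 30 min with compound, then NADPH (0.016 mM) and alpha-KG (2 mM) added; 80 min at RT, pH 7.5. Remaining NADPH coupled via diaphorase/resazurin to fluorescence (540/590 nm); concentration-response curves normalized to no-enzyme control.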
HTT aggregate = qHTS Multiplex Assay to Identify Dual Action Probes in a Cell Model of Huntington: Aggregate Formation (GFP); PC12 HttQ103-GFP aggregates, Acumen cytometry, 40 h; 220,000 tested, 1.1% active; Potency, µM (series often up to 46.1 µM), without a hit: at the top dose activity change, negative = inhibition, hits mostly inhibitors; further: on the % scale 0 is the no-effect control and ±100 the full control effect; nearly all actives have a fitted effect of over 60% in size
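Using laser scanning cytometry, GFP-positive aggregates were counted after lysis of PC12 cells induced with 100 nM tebufenozide to express HTT exon 1 Q103–GFP. Compounds were tested in titration.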
HTT ATP protect = qHTS Multiplex Assay to Identify Dual Action Probes in a Cell Model of Huntington: Cytoprotection (ATP); AID 1471, 2008; PC12 HTT-Q103 induced, cytoprotection, ATP luminescence, 40 h; Potency, µM (series often up to 56.4 µM), for the others: cytoprotection (ATP increase), hits mostly activators; 230,000 tested, 0.14% active; further: % of control where 0% means no effect; nearly all actives have a fitted effect of over 45% in size
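Quantitative HTS on tebufenozide-induced (100 nM) PC12 cells expressing HTTQ103 exon 1–GFP; compounds tested as a concentration series; survival measured via cellular ATP.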
AT treatment = qHTS Assay for Identifying a Potential Treatment of Ataxia-Telangiectasia. Potency, µM (titrated, usually from 57.5 µM), for inactives: at the top dose activation, usual class: activators. AID 485349, 2010. 320,000 tested, 0.19% active. F2112 A-T fibroblasts, KAP-1 phosphorylation AlphaLISA; neocarzinostatin DNA damage 30 min before lysis; further: % of control where 0% means no effect; nearly all actives have a fitted effect of over 45% in size
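hTERT-immortalized A-T patient fibroblasts (F2112), 500 cells/well in OPTI-MEM, 1% FBS, got compounds for 60 min, then NCS for 30 min at 37C. Lysates were then assayed for phospho-KAP-1 by AlphaLISA (anti-pKAP1 donor, anti-KAP1 acceptor beads), 6 hr at 25C.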
NPSR antagonist = qHTS Assay for Antagonists of the Neuropeptide S Receptor: cAMP Signal Transduction. CHO-NPSR cells, cAMP TR-FRET, antagonist mode. 220,000 tested, 1% active. Potency, µM (top dose mostly 38.3 µM), for the others: top-dose activity change, negative = inhibition, most hits filed as inhibitors. AID 1461, 2008; further: on the % scale 0 is the no-effect control and ±100 the full control effect; nearly all actives have a fitted effect of over 50% in size
Numbers without * were called inactive; u = inconclusive; x = no result shown; [ ] = another dose, or the depositor's remark. Sampled rows, rich in hits. Any-hit rate of the full collection: about 1.1%. The call rests on the fitted dose curve; in most records, active means well fitted curve in the direction sought with a large enough effect; inconclusive means small, poorly fitted or top-dose-only effect, or another doubt; inactive means no such curve, though single readings can be large; an effect the other way counts as inactive or inconclusive. Potency means the concentration at half of the fitted maximal effect.

SMILES | mIDH1 inhibitor | HTT aggregate | HTT ATP protect | AT treatment | NPSR antagonist
CC1CCCC(C)N1CCCNC(=O)Cn1ncc2c3ccccc3n(C)c2c1=O (configuration not stated) | -6% | x | x | 7.1µM* | x
N[C@H](Cc1ccc(O)c(I)c1)C(=O)O | x | x | -17%[1.9 µM] | x | x
CCCC(=O)NCCc1c2n(c3ccc(OC)cc13)Cc1ccccc1-2 | x | x | -11%[1.9 µM] | x | u
O=C(Nc1ccc(F)cc1)N(CCCN1CCOCC1)Cc1cc2cc3c(cc2[nH]c1=O)OCO3 | 8% | 31% | -20%[10 µM] | -1% | 2%
Cc1nn(-c2ccccc2)c2nc(C3CC3)cc(C(=O)Nc3cccc(F)c3)c12 | -11% | x | x | x | x
CN(CCCC[C@H](CNCc1ccc(-c2ccccc2)cc1)N1C[C@H](c2ccccc2)N(CCc2ccc(Cl)c(Cl)c2)C(=O)C1=O)Cc1ccc(-c2ccccc2)cc1 | x | u | -24%[10 µM] | -3% | 10µM*
COc1ccc(Oc2nc(C(F)(F)F)nc3ccccc23)cc1 | 0% | -12% | -3%[10 µM] | 11% | -9%[46.1 µM]
COc1cc(C(=O)ON=C2C=C(C)C(=O)C(C)=C2)cc(OC)c1OC | 5% | u | 15%[10 µM] | 0% | -13%
CCN(C(=O)CSc1nc(-c2ccccc2)no1)c1cccc(C)c1 | 14% | x | x | x | x
O=C(CNC(=O)c1cccc(F)c1)N/N=C/c1cc(Br)ccc1OC(=O)/C=C/c1ccco1 | -6% | 8.9µM* | x | 2% | -28%
COc1ccccc1C(=O)N=c1sc2c(C)ccc(OC)c2n1C | 14% | 2%[9.22 µM] | 6%[10 µM] | 16µM* | -40%
O=C(OCn1ncc(Br)c(Br)c1=O)c1c(F)cccc1F | x | u | -126% | -6% | 2.5µM*
CC(C)Cn1cnc2c(c(-c3ccccc3)c(-c3ccccc3)n2Cc2ccco2)c1=N | -5% | 5%[9.22 µM] | -95% | 0% | u
COc1ccc(-c2cc(C(=O)NCc3cccs3)no2)cc1OC | x | x | -27% | x | x
CCOc1ccc(CNC(=O)C2CCN(S(=O)(=O)N3CCCCC3)CC2)cc1 | 6% | x | x | x | x
CC(c1ncncc1F)[C@](O)(Cn1cncn1)c1ccc(F)cc1F (some centres not stated) | x | 14% | -69% | x | x
COc1ccc2nc(Sc3c([N+](=O)[O-])nc(C)n3Cc3ccccc3)[nH]c2c1 | 5% | x | 13µM* | 8% | -26%[46.1 µM]
COc1ccc(C2CC(c3ccccc3)=NN2c2ccc(S(N)(=O)=O)cc2)cc1OC (configuration not stated) | 0% | 23%[9.22 µM] | -16% | 29% | -60%
O=c1cc2oc3cc(O)c(O)cc3c(-c3ccccc3O)c-2cc1O | -4% | -19%[9.22 µM] | -13%[10 µM] | -8% | 11%[7.67 µM]
CCCCN1/C(=C/c2cccc[n+]2C)Sc2cc(NC(C)=O)ccc21 | -5% | x | x | -5% | x
CCN(CC)c1ccc(C2C(C(=O)OC)=C(C)NC(C)=C2C(=O)OC)cc1 | -10% | 31% | 4%[10 µM] | 4% | u
CCCN1CC=C2C(C#N)=C(N)C(C#N)(C#N)C(c3cccc(OC)c3OC)C2C1 (configuration not stated) | -14% | u | 23%[10 µM] | 17% | -16%[46.1 µM]
COc1ccc(NC(=O)CCCc2nnc3n(C(C)C)c(=O)c4sccc4n23)cc1Cl | 2% | x | x | x | x
CCn1nc(NC(=O)c2ccccc2)c2cc3cccc(C)c3nc21 | 0% | -13%[9.22 µM] | -14%[10 µM] | 22µM* | 41%
COc1cccc(/C=N/NC(=O)CNC(=O)C2COc3ccccc3O2)c1O (configuration not stated) | -3% | 13µM* | 34%[10 µM] | -2% | -5%
SMILES | mIDH1 inhibitor | HTT aggregate | HTT ATP protect | AT treatment | NPSR antagonist
CCC(=O)NC(c1ccc(C)cc1)c1cc([N+](=O)[O-])c2cccnc2c1O (configuration not stated) | -19% | 7.9µM* | -50%[10 µM] | -12% | 14%
N#C/C(C(N)=O)=c1/ccc2c(c1)N1C3=C(CCCC3)CC3CCCCC31N=2 (configuration not stated) | -1% | -8% | -20% | -5% | 10µM*
Cc1ccc(-c2cc(C(=O)Nc3ccc(S(=O)(=O)Nc4cc(C)on4)cc3)c3ccccc3n2)c(C)c1 | 1% | 5% | -1% | -4% | 10µM*
O=C(CSc1nnc(-c2ccco2)n1Cc1ccccc1)OC1CCCCC1 | -3% | 32µM* | 13% | 11% | -25%[46.1 µM]
COCCNC(=O)c1ccc(-n2c(-c3ccccc3)cc3c2CCCCC3)cc1 | -11% | x | x | x | x
Oc1c(Cl)cc(CN2CCOCC2)c2cccnc12 | 0% | x | x | 2% | x
COc1cc(OC)nc(-n2ncc(Br)c(Br)c2=O)n1 | 2% | 4.5µM* | x | -2% | 6.3µM*
CCCCCCNc1nc(NCc2ccco2)nc(OCC)n1 | 4% | 10µM* | -59% | 10% | u
COc1ccc(C)cc1Nc1nc2c(S(=O)(=O)c3cc(C)ccc3C)nnn2c2ccsc12 | -17% | x | x | x | x
O=[N+]([O-])c1ccc(O)c(-c2nc(-c3ccccc3)c(-c3cccs3)[nH]2)c1 | 10% | 7.9µM* | -57% | 2% | u
c1ccc(-c2ccc(-c3ccc(C4=NCCN4)cc3)o2)cc1 | x | x | 23%[10 µM] | x | x
CCOC(=O)N1CCN(CC(=O)N2c3ccccc3Sc3ccccc32)CC1 | 3% | x | x | 18µM* | x
CCN(CC)c1ccc(-n2c(C)c(C(C)=O)c(C(C)=O)c2C)cc1 | 8% | 22µM* | -8%[0.074 µM] | -4% | -23%[46.1 µM]
Cc1cc(=O)[nH]c(Nc2cccc(C(F)(F)F)c2)n1 | 6% | 11µM* | 11% | -1% | 5%[7.67 µM]
COc1ccc(CN(CCC(c2ccccc2)C2CCOC(C)(C)C2)C(C)=O)cc1 (configuration not stated) | u | 13µM* | -14%[10 µM] | 3% | -23%
Cc1ccc(S(=O)(=O)Nc2cccc3ncccc23)cc1 | 0% | -2%[9.22 µM] | 4%[10 µM] | 5% | 4%
COc1cc(Cl)c(NC(=O)CN(C)S(=O)(=O)c2ccc3c(c2)CCCC(=O)N3)c(OC)c1 | 6% | x | x | x | x
C=CCn1c(NC(=O)c2ccccc2Cl)c(C#N)c2nc3ccccc3nc21 | 12% | 16µM* | -45% | 9% | 4%[46.1 µM]
COc1ccc(-c2c(C)c3ccc(O)c(CN4CCC(C)CC4)c3oc2=O)cc1OC | 39% | x | x | x | x
CCCCCCOC(=O)C(C#N)c1nc2ccccc2nc1N1CCCCC1 (configuration not stated) | 2% | -20% | -6% | 4% | 10µM*
O=C(CCCN1CCC(O)(c2cccc(C(F)(F)F)c2)CC1)c1ccc(F)cc1 | x | -5% | -269% | 1% | -9%[46.1 µM]
Nc1ncnc(NCc2ccccc2)c1[N+](=O)[O-] | 1% | 11µM* | x | 5% | 10%

Screening data from PubChem.
